For 56 compounds, INHIBITION results are on record in ChEMBL document CHEMBL4513216, “Probing the Open Global Health Chemical Diversity Library for Multistage-Active Starting Points for Next-Generation Antimalarials” (ACS Infect Dis, 2020).

SMILES strings stand for the structures. Out of some 69,000 compounds screened, about 8,600 (12%) showed an effect of 50% or more. The sample as a whole holds a higher share of strong results than the screen did.

The test system of the experiment is Plasmodium berghei. The experiment in a line: Screen against P. berghei liver stage (PbLuc), transformed with Luciferase, at 10uM. The class given is functional, HepG2. The settings on record: tested at 10 uM.
`Cc1cccc(NC(=O)N2CCN(Cc3noc(C4CC4)n3)CC2)c1`: the INHIBITION was 46.2%.
As to `Cc1nc(COCc2cnc3n2CCN(C2CCC2)C3C)cs1` (stereo unspecified), the INHIBITION is -12.6%.
The value for `CN(C)Cc1cnc2n1CCN(C(=O)NCc1ccccc1)CC2` was 21.6%; that for `O=C([C@H]1C[C@H]2OCC[C@H]2N(Cc2ccc(F)cc2)C1)N1CCCCO1` was 38.1%.
As to `CC(C)(C)S(=O)(=O)CCNC1CSCCc2ccccc21` (stereo unspecified), the INHIBITION is given as -56.6%.
On to `Cc1nccc(NCc2cncc3c2CCN(CCN(C)C)C3)n1`, for which the INHIBITION was 29.4%.
The value for `Cc1ccc(NCc2cc(C#N)ccc2F)cc1-n1nnnc1C` was -3.83%.
In the case of `Cc1ccsc1CNC(=O)N(C)Cc1cnn(C)c1` it was -14.86%; in that of `COc1cccc(CN2CC(O)CN(C(=O)C(C)(C)C)CC2=O)c1OC` (stereo unspecified), 58.5%.
Regarding `Cc1cccc(N2CCOC(C(=O)O)C2)c1` (stereo unspecified), the INHIBITION is 14.7%.
The value for `CC(=O)N1N=C(c2ccccc2)OC1C(=O)N(C)Cc1ccccc1` (stereo unspecified) was 24.3%; that for `CCNc1ncc(C(=O)NCCCc2ccncc2)cn1` was 19.4%; that for `CN1CCCN(c2nccc(-c3cncnc3C3CCCCC3)n2)CC1` was 50.1%.
For the compound `O=C1CC2(CCN(CC3CC3)CC2)CN1Cc1cc(F)cc(F)c1`, the INHIBITION is listed as 69.3%.
For the compound `CCC(=O)N1CCN(c2nc(C)nc3c(C)nn(C)c23)CC1`, the INHIBITION came out at 27.5%.
The value for `Cc1c(C(=O)NS(=O)(=O)c2ccsc2)cnn1CC(C)C` was 53.8%; that for `Cc1noc(C)c1CNCC1(COc2cccnc2)C[C@@H](O)[C@@H](O)C1` (stereo partly specified) was 27.5%; that for `Cn1cccc1C(=O)N1CC[C@H]2C[C@@H](c3ccncn3)O[C@@H]2C1` was 41.5%.
The value for `CSc1ccc(-c2cc(CN)nc3ccnn23)cc1` was 13%; that for `CCN(Cc1ccncc1)C1CCCN(C/C=C/c2ccc(F)cc2)C1` (stereo unspecified) was 55.9%.
In the case of `COC[C@]1(O)CCN(Cc2ccc(N(C)C)nc2)CC1(C)C` it was 22.6%.
Regarding `Cc1cnc(N2CC[C@@]3(O)CCCC[C@H]3C2)nc1-c1ccnn1C`, the INHIBITION worked out at 30.4%.
As to `O=C(NCC1CCCO1)c1csc(Cc2ccccc2)n1` (stereo unspecified), the INHIBITION was -87.7%.
Consider `CN1CCc2nc(C3CCCCN3Cc3ccccc3Cl)ncc2C1` (stereo unspecified), for which the INHIBITION came to 13.5%.
Take `COCCN(C)C[C@@H]1CN(Cc2ccnc3ccccc23)C[C@@H]1CO`: the INHIBITION is on record as 17.5%.
The value for `Cc1cc(C[C@@H]2COC[C@H]2NCc2ccc(C)c(C)c2)on1` was 1.5%.
For `Cc1csc(C2(NCc3nc(-c4ccco4)oc3C)CCCC2)n1`, the INHIBITION came to 64.5%.
In the case of `CCc1cc(N2CC(N3CCCCC3C)C2)n2nccc2n1` (stereo unspecified) it was 12.8%.
On to `Fc1cccc(-c2nnn3c2COC(CNCc2ccsc2)C3)c1` (stereo unspecified), for which the INHIBITION was determined as 52%.
In the case of `O=C(NCC1CC1)[C@@H]1C[C@@H]2CCN(Cc3ccoc3)C[C@@H]2O1` it was -10.3%.
In the case of `CCOCC1CN(c2ccc(C)nn2)Cc2cnn(CC)c21` (stereo unspecified) it was 48.4%; in that of `COCCC(=O)NCCn1nc(C2CCNC2)c2cccnc21` (stereo unspecified), 5.11%.
Consider `Cc1cc2ccncc2n1CC1(O)CCN(C(=O)c2ccccn2)CC1`, for which the INHIBITION was 18.3%.
In the case of `CN(C)C(=O)C1CCCN1CCCNC(=O)c1cccc2[nH]ncc12` (stereo unspecified) it was 23.2%; in that of `Cc1noc(C)c1CN1CCC2(COCc3cnc(N(C)C)nc32)C1` (stereo unspecified), 1.9%.
In the case of `COc1ccccc1N1CCC(CNS(=O)(=O)c2cccs2)C1` (stereo unspecified), the INHIBITION was 6.31%.
The value for `CCO[C@H]1CN(C(=O)c2ccnnc2)[C@@H]2COC[C@H]12` was 13.6%.
The value for `CSCC(C)N(C)S(=O)(=O)c1ccc(Cl)cc1C#N` (stereo unspecified) was 50.8%; that for `CCOCCCNC(=O)CCCC(=O)n1nc(C)c2ccccc21` was 32.2%; that for `CC(C(=O)NCc1ccc(N2CCCCC2)nc1)S(C)(=O)=O` (stereo unspecified) was 9.54%.
In the case of `O=C(CCc1cc(F)ccc1F)NS(=O)(=O)c1ccc2c(c1)OCCO2` it was 42%; in that of `Cc1ccc(CN2CCc3ncnc(-c4ccncc4)c3CC2)o1`, -4.32%.
As to `COc1cccc(C(NCc2ccc(SC)cc2)c2nccn2C)c1` (stereo unspecified), the INHIBITION is 51.2%.
In the case of `CN1CCCC(Cc2cncc(Br)c2)CC1` (stereo unspecified) it was 44.9%; in that of `Cc1cnc(C)c(-c2cc(O)c3c(c2)CN(c2ncccn2)CCO3)n1`, 53%.
In the case of `c1ccc(OC[C@H]2CCC[C@]23CN(Cc2nccs2)CCO3)nc1` it was 38.7%.
The value for `CCNc1nc2cn(-c3ccc(CC)cc3)c(=O)c-2c[nH]1` was -14.245%; that for `CC(=O)N1CCc2nc(N3CCCC3)nc(C)c2C1` was 34.6%.
Consider `CCS(=O)(=O)Nc1ccc2c(c1)C1(CCOCC1)CN2C`, for which the INHIBITION is listed as 46.6%.
In the case of `CC(=O)Nc1cccc(CNC(=O)N(C)Cc2ccccc2)c1`, the INHIBITION is reported as -25%.
The value for `CC(C)N1CCOCC2(CCCN(C(=O)c3cncn3C)C2)C1` (stereo unspecified) was 76.3%; that for `Cc1nn(C)c2nc(N(Cc3nccs3)C3CC3)sc12` was 33.2%.
As to `Cc1ccc(-c2nc3c([nH]2)CCNC3C(=O)O)c2cccnc12` (stereo unspecified), the INHIBITION is recorded as -6.83%.
The value for `CC(C)Nc1nc2c(s1)C(=O)CN(C(=O)NCc1ccccc1)C2` was 73.8%.
`CC(CNC(=O)c1cn(-c2ccccc2)nn1)Cn1cccn1` (stereo unspecified): the INHIBITION is 20.2%.
The value for `Cc1ccc(N2C[C@@H](CN3CCOCC3)[C@@H](CO)C2)nn1` was 20.4%.
